PubChem BioAssay (NCATS)
Inconclusive results are not listed. Activity calls are given as the source filed them. The call rests on the fitted dose curve; in most records, active means well fitted curve in the direction sought with a large enough effect; inconclusive means small, poorly fitted or top-dose-only effect, or another doubt; inactive means no such curve, though single readings can be large; an effect the other way counts as inactive or inconclusive.

Assays:
[1] = Quantitative High-Throughput drug screen in 47 multiple myeloma cell lines against the NCATS MIPE library collection: AMO1_DSMZ cell viability assay (AID 1918927; further: nearly all actives have a fitted effect of over 30% in size)
In short: (§1)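 Approved and investigational drugs from MIPE 4.0 were added by pin tool to 500 cells per well. After 48 hours at 37C, ATP-based CellTiter-Glo luminescence indicated remaining viability.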

[2] = Quantitative High-Throughput drug screen in 47 multiple myeloma cell lines against the NCATS MIPE library collection: ARP1_JJKsccF8 cell viability assay (AID 1918928; further: nearly all actives have a fitted effect of over 40% in size)
In short: (§2)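 Here, 48 h treatment with MIPE 4.0 agents at 37 °C preceded an ATP luminescence read. Plating density was 500 cells per well.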

[3] = Quantitative High-Throughput drug screen in 47 multiple myeloma cell lines against the NCATS MIPE library collection: Karpas620_DSMZ cell viability assay (AID 1918959); further: nearly all actives have a fitted effect of over 30% in size
In short: (§3)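 Luminescent ATP measurement with CellTiter-Glo gives viability, scaled between DMSO-only wells (100%) and media-only wells (0%). Cells, 500 per well, faced library compounds for 48 hours at 37C.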

[4] = Quantitative High-Throughput drug screen in 47 multiple myeloma cell lines against the NCATS MIPE library collection: KMM1_JCRB cell viability assay (AID 1918960); further: nearly all actives have a fitted effect of over 30% in size
In short: as §2

[5] = Quantitative High-Throughput drug screen in 47 multiple myeloma cell lines against the NCATS MIPE library collection: Karpas417_ECACC cell viability assay (AID 1918961); conditions: Karpas417 myeloma viability, CellTiter-Glo ATP luminescence, 48 h; viability (% of DMSO): at 45.8 µM (top of the series) unless noted
In short: (§4)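 Steps: seed 500 cells per well; pin-transfer MIPE 4.0 library; incubate 48 h at 37C, 5% CO2, humidified; add CellTiter-Glo, 5 min room temperature; read luminescence.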

[6] = Quantitative High-Throughput drug screen in 47 multiple myeloma cell lines against the NCATS MIPE library collection: JIM3_ECACC cell viability assay (AID 1918963; further: nearly all actives have a fitted effect of over 35% in size)
In short: as §3

[7] = Quantitative High-Throughput drug screen in 47 multiple myeloma cell lines against the NCATS MIPE library collection: INA6_PLB cell viability assay (AID 1918965; further: nearly all actives have a fitted effect of over 55% in size)
In short: as §4

[8] = Quantitative High-Throughput drug screen in 47 multiple myeloma cell lines against the NCATS MIPE library collection: H1112_PLB cell viability assay (AID 1918967; further: nearly all actives have a fitted effect of over 30% in size)
In short: as §1

[9] = Quantitative High-Throughput drug screen in 47 multiple myeloma cell lines against the NCATS MIPE library collection: Karpas25_ECACC cell viability assay (AID 1918968; further: nearly all actives have a fitted effect of over 35% in size)
In short: as §1

[10] = Quantitative High-Throughput drug screen in 47 multiple myeloma cell lines against the NCATS MIPE library collection: KMS27_JCRB cell viability assay (AID 1918970); further: nearly all actives have a fitted effect of over 30% in size
In short: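 ATP-based viability (CellTiter-Glo luminescence) is measured in cells treated 48 h with approved and investigational drugs at 37 °C. Controls are DMSO-only wells for full viability and media-only wells for none.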

[11] = Quantitative High-Throughput drug screen in 47 multiple myeloma cell lines against the NCATS MIPE library collection: KMS12PE_JCRB cell viability assay (AID 1918972); further: nearly all actives have a fitted effect of over 30% in size
In short: as §4

[12] = Quantitative High-Throughput drug screen in 47 multiple myeloma cell lines against the NCATS MIPE library collection: KMS20_JCRB cell viability assay (AID 1918973); further: nearly all actives have a fitted effect of over 45% in size
In short: as §1

[13] = Quantitative High-Throughput drug screen in 47 multiple myeloma cell lines against the NCATS MIPE library collection: KMS21BM_JCRB cell viability assay (AID 1918974); conditions: ATP luminescence, 48 h; viability: at 45.8 µM (top of the series) unless noted
In short: as §1

[14] = Quantitative High-Throughput drug screen in 47 multiple myeloma cell lines against the NCATS MIPE library collection: ARD_JJKsccE7 cell viability assay (AID 1918929)
In short: as §1

[15] = Quantitative High-Throughput drug screen in 47 multiple myeloma cell lines against the NCATS MIPE library collection: KMS12BM_JCRB cell viability assay (AID 1918971); further: nearly all actives have a fitted effect of over 35% in size
In short: (§5)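 Inhibition of cell viability is measured here. Each line was plated at 500 cells per well, treated with MIPE 4.0 drugs, kept 48 hours at 37C, then assayed for ATP content by CellTiter-Glo luminescence.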

[16] = Quantitative High-Throughput drug screen in 47 multiple myeloma cell lines against the NCATS MIPE library collection: EJM_DSMZ cell viability assay (AID 1918926; further: nearly all actives have a fitted effect of over 30% in size)
In short: as §1

[17] = Quantitative High-Throughput drug screen in 47 multiple myeloma cell lines against the NCATS MIPE library collection: KHM11_PLB cell viability assay (AID 1918962); further: nearly all actives have a fitted effect of over 35% in size
In short: as §3

[18] = Quantitative High-Throughput drug screen in 47 multiple myeloma cell lines against the NCATS MIPE library collection: JIM1_ECACC cell viability assay (AID 1918964)
In short: as §1

[19] = Quantitative High-Throughput drug screen in 47 multiple myeloma cell lines against the NCATS MIPE library collection: KMS26_JCRB cell viability assay (AID 1918975); further: nearly all actives have a fitted effect of over 45% in size
In short: as §5

[20] = Quantitative High-Throughput drug screen in 47 multiple myeloma cell lines against the NCATS MIPE library collection: JJN3_DSMZ cell viability assay (AID 1918966; further: nearly all actives have a fitted effect of over 50% in size)
In short: as §1
Potency means the concentration at half of the fitted maximal effect.

Compound	Potency [1]	Potency [2]	Potency [3]	Potency [4]	Potency [5]	Potency [6]	Potency [7]	Potency [8]	Potency [9]	Potency [10]	Potency [11]	Potency [12]	Potency [13]	Potency [14]	Potency [15]	Potency [16]	Potency [17]	Potency [18]	Potency [19]	Potency [20]
Cn1cnc2c(F)c(Nc3ccc(Br)cc3Cl)c(C(=O)NOCCO)cc21	0.833 µM (active)	inactive	0.235 µM (active)	5.26 µM (active)	0.264 µM (active)	1.66 µM (active)	0.526 µM (active)	0.662 µM (active)	16.6 µM (active)	0.469 µM (active)	3.32 µM (active)	0.0935 µM (active)	0.105 µM (active)	–	–	–	–	–	–	–
S=C(NCc1ccc2c(c1)OCO2)N1CCN(c2ncnc3c2oc2ccccc23)CC1	2.7 µM (active)	3.03 µM (active)	2.41 µM (active)	1.36 µM (active)	4.29 µM (active)	5.4 µM (active)	1.08 µM (active)	0.605 µM (active)	0.303 µM (active)	4.29 µM (active)	1.52 µM (active)	–	1.21 µM (active)	0.855 µM (active)	1.91 µM (active)	–	–	–	–	–
CCc1cc(Nc2nccc(-c3c(-c4ccc(OC)c(C(=O)Nc5c(F)cccc5F)c4)nc4ccccn34)n2)c(OC)cc1N1CCC(N2CCN(S(C)(=O)=O)CC2)CC1	–	–	–	–	–	18.7 µM (active)	2.96 µM (active)	10.5 µM (active)	7.43 µM (active)	–	–	–	–	–	–	10.5 µM (active)	–	–	–	–
O=C(Nc1ccc(F)c(C(F)(F)F)c1)Nc1nnc(-c2ccncc2)s1	–	–	–	–	–	–	2.35 µM (active)	–	–	inactive	–	–	inactive	–	–	5.9 µM (active)	–	–	–	–
CC(C)C[C@H](NC(=O)[C@@H](O)[C@H](N)Cc1ccccc1)C(=O)O	inactive	16.6 µM (active)	inactive	inactive	–	18.7 µM (active)	20.9 µM (active)	20.9 µM (active)	20.9 µM (active)	inactive	inactive	11.8 µM (active)	–	inactive	23.5 µM (active)	–	20.9 µM (active)	inactive	23.5 µM (active)	–
CCn1c(-c2nonc2N)nc2cnc(Oc3cccc(NC(=O)c4ccc(OCCN5CCOCC5)cc4)c3)cc21	5.9 µM (active)	18.7 µM (active)	–	7.43 µM (active)	–	20.9 µM (active)	2.64 µM (active)	–	2.35 µM (active)	8.33 µM (active)	5.9 µM (active)	–	–	5.9 µM (active)	–	–	–	5.9 µM (active)	–	–
COCCNCCCn1c(C(=O)CF)c(-c2ccc(C)cc2)c2c(N)ncnc21	–	–	–	–	–	inactive	16.6 µM (active)	–	–	–	inactive	–	–	–	–	4.18 µM (active)	–	inactive	–	–
CCOc1ccn(-c2ccc(F)cc2)c(=O)c1C(=O)Nc1ccc(Oc2ccnc(N)c2Cl)c(F)c1	18.7 µM (active)	14.8 µM (active)	–	–	–	inactive	–	13.2 µM (active)	2.35 µM (active)	–	–	–	–	18.7 µM (active)	–	–	–	–	inactive	–
O=C(O)[C@@H](c1ccc(OCc2ccc3ccccc3n2)cc1)C1CCCC1	inactive	inactive	inactive	inactive	–	–	inactive	inactive	inactive	inactive	inactive	inactive	–	inactive	inactive	–	inactive	–	–	–
COc1ccc([C@@H]2CC(=O)c3c(O)cc(O[C@@H]4O[C@H](CO[C@@H]5O[C@@H](C)[C@H](O)[C@@H](O)[C@@H]5O)[C@@H](O)[C@H](O)[C@@H]4O)cc3O2)cc1O	inactive	inactive	inactive	inactive	inactive	–	inactive	inactive	inactive	inactive	inactive	–	–	inactive	inactive	–	–	inactive	–	–
CC(C)(Sc1ccc(CCN(CCCCC2CCCCC2)C(=O)NC2CCCCC2)cc1)C(=O)O	inactive	–	inactive	inactive	–	inactive	–	inactive	inactive	inactive	–	–	–	inactive	–	–	–	–	–	18.7 µM (active)
COc1ccc(-c2oc3cc(OC)ccc3c2C(=O)c2ccc(C#N)cc2)cc1	7.43 µM (active)	–	1.66 µM (active)	–	–	inactive	inactive	–	–	2.09 µM (active)	10.5 µM (active)	inactive	1.32 µM (active)	–	inactive	–	–	6.62 µM (active)	inactive	inactive
CC(C)(N)C(=O)N[C@H](COCc1ccccc1)C(=O)N1CCC2(CC1)CN(S(C)(=O)=O)c1ccccc12	inactive	–	inactive	inactive	inactive	–	10.5 µM (active)	–	16.6 µM (active)	5.26 µM (active)	inactive	–	–	inactive	14.8 µM (active)	–	18.7 µM (active)	inactive	0.0264 µM (active)	3.72 µM (active)
